According to PubChem BioAssay AID1159577 (Broad Institute, 2015):
About 240 (18%) of roughly 1,300 compounds were called active. Roughly 8% stayed inconclusive and do not appear here. These entries were drawn from the full list. Entries with a potency or affinity are not part of this list. A number with no mark means an inactive call. The rule behind the calls is not given here.

Experiment: HepG2 cell cytotoxicity, dose response, cytotoxicity control, cherry-picked samples (AID 1159577);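 note: 0% = neutral control wells and -100% = positive control wells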
Conditions: HepG2 cytotoxicity counterscreen, plate reader; series mostly up to 19.5 µM; activity change, negative = cytotoxicity: at the top concentration

**Q.** With C[C@H](CO)N1C[C@H](C)[C@@H](CN(C)C(=O)c2ccc(F)cc2)Oc2ncc(/C=C/c3ccccc3)cc2C1=O as the compound, how does the “activity change, negative = cytotoxicity” value read?
**A.** Its value is 27.8%.

**Q.** With C[C@@H]1CN([C@@H](C)CO)S(=O)(=O)c2ccc(C#CC3(O)CCCC3)cc2O[C@H]1CN(C)C(=O)c1ccccc1 as the compound, how does the “activity change, negative = cytotoxicity” value read?
**A.** The value was 23.2%.

**Q.** Which “activity change, negative = cytotoxicity” value does the source give for CN1c2ccc(-c3cccc(F)c3)cc2[C@@H]2[C@@H](CCN2C(=O)C2CC2)[C@@H]1CO here?
**A.** The value was 11.9%.

**Q.** With N#C[C@H]1[C@@H](c2ccccc2-c2ccccc2F)[C@@H](CO)N1C(=O)C1CCOCC1 as the compound, how does the “activity change, negative = cytotoxicity” value read?
**A.** The value was 16%.

**Q.** Which “activity change, negative = cytotoxicity” value does the source give for CO[C@H]1CN(C)C(=O)c2ccc(NC(=O)Nc3ccc(C(F)(F)F)cc3)cc2OC[C@@H](C)NC[C@@H]1C here?
**A.** Its value is -22.1%.

**Q.** Which “activity change, negative = cytotoxicity” value does the source give for CO[C@@H]1CN(C)C(=O)c2ccc(NC(=O)Nc3ccc(C(F)(F)F)cc3)cc2OC[C@@H](C)NC[C@@H]1C here?
**A.** The value was -17.8% [at 21 µM].

**Q.** With CO[C@H]1CN(C)C(=O)c2ccc(NC(=O)Nc3ccc(C(F)(F)F)cc3)cc2OC[C@H](C)NC[C@H]1C as the compound, how does the “activity change, negative = cytotoxicity” value read?
**A.** The value was -23.7%.

**Q.** With CO[C@@H]1CN(C)C(=O)c2ccc(NC(=O)Nc3ccc(C(F)(F)F)cc3)cc2OC[C@H](C)NC[C@H]1C as the compound, how does the “activity change, negative = cytotoxicity” value read?
**A.** The value was -28.1%.

**Q.** Which “activity change, negative = cytotoxicity” value does the source give for Cc1ccc(-c2ccccc2[C@H]2[C@@H](C#N)N(C(=O)NC3CCCC3)[C@H]2CO)cc1 here?
**A.** Its value is 9.07% [at 21 µM].

**Q.** For COc1ccc(S(=O)(=O)N(C)C[C@@H]2Oc3cc(-c4ccccc4OC)ccc3S(=O)(=O)N([C@H](C)CO)C[C@H]2C)cc1, which “activity change, negative = cytotoxicity” value is on record?
**A.** Its value is 10.8%.

**Q.** Which “activity change, negative = cytotoxicity” value does the source give for CCCC(=O)Nc1ccc2c(c1)OC[C@H](C)N(Cc1ccc(-c3ccccn3)cc1)C[C@H](C)[C@H](OC)CN(C)C2=O here?
**A.** Its value is 19.9%.

**Q.** For CO[C@@H]1CN(C)C(=O)c2ccc(NC(=O)C3CC3)cc2OC[C@@H](C)N(Cc2cccc(F)c2)C[C@H]1C, which “activity change, negative = cytotoxicity” value is on record?
**A.** Its value is -15.8%.

**Q.** Which “activity change, negative = cytotoxicity” value does the source give for CCC(=O)Nc1ccc2c(c1)C(=O)N(C)C[C@H](OC)[C@H](C)CN(Cc1cccc(F)c1)[C@@H](C)CO2 here?
**A.** Its value is -7.08%.

**Q.** For COc1ccc(CN(C)C[C@@H]2OCc3cn(nn3)CCCC(=O)N([C@H](C)CO)C[C@H]2C)cc1, which “activity change, negative = cytotoxicity” value is on record?
**A.** The value was 9.36%.

**Q.** For COc1ccccc1CN1C[C@@H](C)[C@H](OC)CN(C)C(=O)c2cc(NC(=O)Nc3ccccc3OC)ccc2OC[C@H]1C, which “activity change, negative = cytotoxicity” value is on record?
**A.** The value was -9.22% [at 21 µM].

**Q.** Which “activity change, negative = cytotoxicity” value does the source give for C[C@@H]1CN([C@H](C)CO)S(=O)(=O)c2ccc(C#Cc3ccccc3F)cc2O[C@H]1CN(C)C(=O)c1ccc2c(c1)OCO2 here?
**A.** Its value is 11%.

**Q.** For COc1cccc(C(=O)Nc2ccc3c(c2)C(=O)N(C)C[C@@H](OC)[C@H](C)CN(CCc2ccccc2)[C@H](C)CO3)c1, which “activity change, negative = cytotoxicity” value is on record?
**A.** The value was 11%.

**Q.** Which “activity change, negative = cytotoxicity” value does the source give for C/C=C/c1ccc2c(c1)[C@H]1[C@H](CCN1C(=O)c1ccc(F)cc1)[C@H](CO)N2 here?
**A.** The value was 3.75%.

**Q.** Which “activity change, negative = cytotoxicity” value does the source give for O=C(Nc1ccccc1F)N1C[C@@H]2[C@H](c3ccccc31)[C@H](CO)N2C(=O)C1CCOCC1 here?
**A.** The value was 10.4%.

**Q.** For COc1ccc2c3c([nH]c2c1)[C@@H](CO)N(Cc1cc(F)ccc1F)CC31CN(C(=O)C2CCC2)C1, which “activity change, negative = cytotoxicity” value is on record?
**A.** Its value is -20.9%.

**Q.** For CN(C)C(=O)c1ccc(-c2cccc(-c3nc(C(=O)NC4CCCC4)cc4c3[C@H](CCO)N([S@@](=O)C(C)(C)C)C4)c2)cc1, which “activity change, negative = cytotoxicity” value is on record?
**A.** The value was -9.78% [at 21 µM].

**Q.** For CO[C@@H]1CN(C)C(=O)c2ccc(NC(=O)Nc3cccc(F)c3)cc2OC[C@H](C)NC[C@H]1C, which “activity change, negative = cytotoxicity” value is on record?
**A.** Its value is -1.59%.

**Q.** Which “activity change, negative = cytotoxicity” value does the source give for CO[C@H]1CN(C)C(=O)c2ccc(NC(=O)c3cccc(Oc4ccccc4)c3)cc2OC[C@@H](C)NC[C@H]1C here?
**A.** Its value is -8.04%.

**Q.** Which “activity change, negative = cytotoxicity” value does the source give for COc1ccc(-c2ccc3c(c2)[C@H]2[C@H](CCN2Cc2ccncc2)[C@@H](CO)N3)cc1 here?
**A.** Its value is 2.93% [at 21 µM].

**Q.** Which “activity change, negative = cytotoxicity” value does the source give for CC(C)NC(=O)Nc1ccc2c(c1)C(=O)N(C)[C@H]1CC[C@H](CC(=O)Nc3ccccc3)O[C@H]1CO2 here?
**A.** Its value is 11.6%.

**Q.** For CN1C(=O)c2cc(NC(=O)c3cccc(F)c3)ccc2OC[C@H]2O[C@H](CC(=O)NCC3CCCCC3)CC[C@H]21, which “activity change, negative = cytotoxicity” value is on record?
**A.** The value was -15.7%.

**Q.** For CC(C)(C)[S@@](=O)N1Cc2cc(C(=O)N[C@@H]3CCN(Cc4ccccc4)C3)nc(-c3cccc(-c4ccncc4)c3)c2[C@H]1CCO, which “activity change, negative = cytotoxicity” value is on record?
**A.** The value was 18.4%.

**Q.** With COc1cccc(-c2ccc3c(c2)[C@@H]2[C@@H](CCN2S(=O)(=O)c2cn(C)cn2)[C@@H](CO)N3)c1 as the compound, how does the “activity change, negative = cytotoxicity” value read?
**A.** The value was 2.19%.

**Q.** For N#Cc1ccc(-c2ccc3c(c2)[C@H]2[C@H](CCN2C(=O)C2CCCC2)[C@H](CO)N3)cc1, which “activity change, negative = cytotoxicity” value is on record?
**A.** The value was -4.02%.

**Q.** With O=C(C[C@H]1CC[C@@H]2[C@H](COC[C@H](O)CN2Cc2cc(F)ccc2F)O1)N[C@@H]1CCN(Cc2ccccc2)C1 as the compound, how does the “activity change, negative = cytotoxicity” value read?
**A.** Its value is 2.15%.

**Q.** For COc1ccc2c3c([nH]c2c1)[C@@H](CO)N(Cc1nccs1)CC31CCN(Cc2nccs2)CC1, which “activity change, negative = cytotoxicity” value is on record?
**A.** The value was -9.57%.

**Q.** For COc1ccc2c3c([nH]c2c1)[C@H](CO)N(Cc1ccc(F)cc1)CC31CCN(Cc2ccccn2)CC1, which “activity change, negative = cytotoxicity” value is on record?
**A.** Its value is 3.33%.

**Q.** Which “activity change, negative = cytotoxicity” value does the source give for COc1ccc2c3c([nH]c2c1)[C@H](CO)N(Cc1ccncc1)CC31CN(Cc2ccc(-c3ccccn3)cc2)C1 here?
**A.** Its value is -10.6%.

**Q.** With COc1ccc2c3c([nH]c2c1)[C@@H](CO)N(Cc1ccc(Cl)cc1)CC31CCN(Cc2nccs2)CC1 as the compound, how does the “activity change, negative = cytotoxicity” value read?
**A.** The value was -16.6%.

**Q.** Which “activity change, negative = cytotoxicity” value does the source give for COc1ccc2c3c([nH]c2c1)[C@H](CO)N(Cc1ccccc1)CC31CCN(CC2CC2)CC1 here?
**A.** The value was -13.9%.

**Q.** Which “activity change, negative = cytotoxicity” value does the source give for COc1cccc(CN2CC3(CCN(Cc4ccccn4)CC3)c3c([nH]c4cc(OC)ccc34)[C@@H]2CO)c1 here?
**A.** The value was -5.33%.

**Q.** With C[C@@H]1CN([C@H](C)CO)C(=O)c2cc(NC(=O)CCC(F)(F)F)ccc2O[C@H]1CN(C)C(=O)NC1CCCCC1 as the compound, how does the “activity change, negative = cytotoxicity” value read?
**A.** The value was 8.28%.

**Q.** With O=C(C1CCCC1)N1CC[C@@H]2[C@H](CO)Nc3ccc(Br)cc3[C@@H]21 as the compound, how does the “activity change, negative = cytotoxicity” value read?
**A.** Its value is -29.2% [at 21 µM].

**Q.** Which “activity change, negative = cytotoxicity” value does the source give for COc1ccc2c3c([nH]c2c1)[C@H](CO)N(Cc1ccccc1Cl)CC31CN(C(C)=O)C1 here?
**A.** Its value is -0.4%.

**Q.** Which “activity change, negative = cytotoxicity” value does the source give for CC(C)(C)[S@@](=O)N1Cc2cc(C(=O)NC3CCC3)nc(-c3cccc(Br)c3)c2[C@H]1CCO here?
**A.** Its value is -20.4%.

**Q.** With C[C@@H]1CN([C@@H](C)CO)C(=O)c2cccc(NC(=O)Nc3cccc4ccccc34)c2O[C@H]1CN(C)C(=O)NC1CCCCC1 as the compound, how does the “activity change, negative = cytotoxicity” value read?
**A.** The value was -0.959% [at 16 µM].

**Q.** For COc1ccc2c3c([nH]c2c1)[C@H](CO)N(Cc1ccccc1F)CC31CN(C(=O)C2CCC2)C1, which “activity change, negative = cytotoxicity” value is on record?
**A.** Its value is 15.1%.
